Laboratory results reported in PubChem BioAssay (NCI).
Compounds without any hit were thinned out: in the full panel of roughly 79,000, 15% have a hit. The source made the active and inactive calls. No stated cut-off is given here; in the data, active means growth inhibition above about 70%; inactive means the rest.

How the values were obtained:
[1] = NCI Yeast Anticancer Drug Screen. Data for the rad50 strain (AID 155);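 further: 0% = growth of vehicle-only cultures of the same strain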; conditions: S. cerevisiae rad50 strain growth inhibition, stronger effect = higher value
Summary of the method: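 Inhibition values express reduced yeast growth in compound-treated cultures relative to vehicle-treated controls.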

[2] = NCI Yeast Anticancer Drug Screen. Data for the mec2-1 strain (AID 157); conditions: S. cerevisiae mec2-1 strain, stronger effect = higher value
Summary of the method: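 Readout is yeast growth inhibition, normalised to vehicle-treated controls, in the mec2-1 strain exposed to compound.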

[3] = NCI Yeast Anticancer Drug Screen. Data for the sgs1 mgt1 strain (AID 161);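 further: 0% = growth of cultures given vehicle only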; conditions: S. cerevisiae sgs1 mgt1 strain, stronger effect = higher value
Summary of the method: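 Yeast cells carrying a defined DNA-repair defect were exposed to test compounds. Growth inhibition was measured relative to vehicle-treated controls.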

[4] = NCI Yeast Anticancer Drug Screen. Data for the cln2 rad14 strain (AID 165);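 further: 0% = growth equal to vehicle treated cultures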; conditions: S. cerevisiae cln2 rad14 strain, stronger effect = higher value
Summary of the method: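 Relative to vehicle controls, growth inhibition of compound-treated cln2 rad14 yeast was recorded.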

[5] = NCI Yeast Anticancer Drug Screen. Data for the bub3 strain (AID 167); conditions: S. cerevisiae bub3 mutant strain, stronger effect = higher value
Summary of the method: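 Steps: expose the mutant yeast strain to compound; grow alongside vehicle-treated cultures; measure growth; express inhibition against the vehicle cultures.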

[6] = NCI Yeast Anticancer Drug Screen. Data for the mlh1 rad18 strain (AID 175); conditions: S. cerevisiae mlh1 rad18 strain growth inhibition, stronger effect = higher value
Summary of the method: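 Test agents were incubated with a yeast strain of defined genotype (DNA damage repair defect). Inhibition of growth was derived by comparison with vehicle-exposed cultures.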

[7] = at 5.0 µM (retest, dose inferred, filed as 0.5)
[8] = at 50.0 µM (retest, dose inferred, filed as 5.0)

Measured: growth inhibition

CCCCCCCCN(CCCCCCCC)CC(O)c1cc(OCC)nc2ccccc12 (stereo not given)
active: [1]; [8] 96% | [1]; at 50.0 µM 97.8% | [2]; [8] 97% | [2]; at 50.0 µM 97.7% | [3]; [8] 96% | [3]; at 50.0 µM 97.4% | [4]; [8] 96% | [4]; at 50.0 µM 93.5% | [5]; [8] 97% | [5]; at 50.0 µM 97.8% | [6]; [8] 95% | [6]; at 50.0 µM 96.8%
inactive: [1]; [7] 2% | [2]; [7] 4% | [3]; [7] 4% | [4]; [7] 3% | [5]; [7] 9% | [6]; [7] 9%

Cc1nc(N)sc1N=Nc1ccc(Cl)cc1Cl
active: [1]; [8] 90% | [1]; at 50.0 µM 82.5% | [2]; [8] 90% | [2]; at 50.0 µM 76.4% | [3]; [8] 94% | [3]; at 50.0 µM 84.2% | [4]; at 50.0 µM 84.3% | [5]; at 50.0 µM 81.7% | [6]; [8] 97% | [6]; at 50.0 µM 93.4%
inactive: [1]; [7] 4% | [2]; [7] 1% | [3]; [7] 4% | [4]; [7] 2% | [4]; [8] 48% | [5]; [7] 1% | [5]; [8] 55% | [6]; [7] 16%

O=S(O)CCCCCSSc1ccc(Cl)cc1
active: [1]; [8] 81% | [1]; at 50.0 µM 98% | [2]; [8] 100% | [2]; at 50.0 µM 95.8% | [3]; [8] 97% | [3]; at 50.0 µM 98.8% | [4]; [8] 97% | [4]; at 50.0 µM 98.2% | [5]; [8] 99% | [5]; at 50.0 µM 99% | [6]; [8] 97% | [6]; at 50.0 µM 98.2%
inactive: [1]; [7] 3% | [2]; [7] 9% | [3]; [7] 5% | [4]; [7] -2% | [5]; [7] 25% | [6]; [7] 8%

O=C(OCc1ccccc1)N(CCCCN(CCCNCc1ccccc1)C(=O)OCc1ccccc1)CCCNCc1ccccc1
inactive: [1]; [7] 11% | [2]; [7] 22% | [3]; [7] 10% | [4]; [7] 3% | [5]; [7] 29% | [6]; [7] 28%
active: [1]; [8] 99% | [1]; at 50.0 µM 90.3% | [2]; [8] 100% | [2]; at 50.0 µM 93.2% | [3]; [8] 100% | [3]; at 50.0 µM 91.7% | [4]; [8] 99% | [4]; at 50.0 µM 90% | [5]; [8] 99% | [5]; at 50.0 µM 91.8% | [6]; [8] 99% | [6]; at 50.0 µM 91.2%

CN(C)CCOC(=O)c1ccccc1
inactive: [1]; [7] 3% | [1]; at 50.0 µM 49.4% | [2]; [7] -6% | [2]; [8] 42% | [2]; at 50.0 µM 22.4% | [3]; [7] -2% | [3]; [8] 60% | [3]; at 50.0 µM 24% | [4]; [7] 0% | [4]; at 50.0 µM 27.1% | [5]; [7] -7% | [5]; at 50.0 µM 37.2% | [6]; [7] 2% | [6]; at 50.0 µM 42.2%
active: [1]; [8] 88% | [4]; [8] 81% | [5]; [8] 71% | [6]; [8] 78%

O=C1c2ccccc2C(=O)c2ncccc21
inactive: [1]; [7] 14% | [2]; [7] 8% | [3]; [7] 8% | [4]; [7] -2% | [5]; [7] 11% | [6]; [7] 37%
active: [1]; [8] 91% | [1]; at 50.0 µM 96.3% | [2]; [8] 86% | [2]; at 50.0 µM 94.4% | [3]; [8] 89% | [3]; at 50.0 µM 93.3% | [4]; [8] 85% | [4]; at 50.0 µM 86.5% | [5]; [8] 87% | [5]; at 50.0 µM 91% | [6]; [8] 95% | [6]; at 50.0 µM 97.8%

CC1(Cc2ccccc2)CCCC(C=O)C1=O.[Cu+2] (stereo not given)
active: [1]; [8] 98% | [2]; [8] 97% | [3]; [8] 98% | [3]; at 50.0 µM 94.7% | [4]; [8] 92% | [5]; [8] 96% | [6]; [8] 99%
inactive: [1]; [7] 1% | [1]; at 50.0 µM 66.5% | [2]; [7] 0% | [2]; at 50.0 µM 31.5% | [3]; [7] -4% | [4]; [7] 0% | [4]; at 50.0 µM -21.9% | [5]; [7] -3% | [5]; at 50.0 µM -3.85% | [6]; [7] 0% | [6]; at 50.0 µM 44.9%

O=C1CN(CCN2CCOCC2)CC(=O)N2Cc3ccccc3CN12
inactive: [1]; [7] 12% | [1]; [8] 38% | [1]; at 50.0 µM 61.6% | [2]; [7] 7% | [2]; [8] 55% | [2]; at 50.0 µM 24.1% | [3]; [7] 27% | [3]; [8] 41% | [3]; at 50.0 µM 66.5% | [4]; [7] 3% | [4]; [8] 46% | [4]; at 50.0 µM 62.6% | [5]; [7] 6% | [5]; [8] 35% | [5]; at 50.0 µM 68.5% | [6]; [7] 29% | [6]; [8] 64% | [6]; at 50.0 µM 44.2%

Cc1cc(C2c3ccccc3-c3ccccc32)cc(C)c1O
active: [1]; at 50.0 µM 98.3% | [2]; at 50.0 µM 98.6% | [3]; at 50.0 µM 98.8% | [4]; at 50.0 µM 97.3% | [5]; at 50.0 µM 97.2% | [6]; at 50.0 µM 98.5%
inactive: [1]; [7] 9% | [1]; [8] 7% | [2]; [7] 4% | [2]; [8] 5% | [3]; [7] 4% | [3]; [8] 8% | [4]; [7] -1% | [4]; [8] -9% | [5]; [7] -1% | [5]; [8] 8% | [6]; [7] 7% | [6]; [8] 18%

N#CC(C(=O)C(=O)Nc1ccc(Cl)c(Cl)c1)c1c(Cl)cccc1Cl (stereo not given)
inactive: [1]; [7] -1% | [1]; [8] 4% | [1]; at 50.0 µM 25.9% | [2]; [7] -2% | [2]; [8] -10% | [2]; at 50.0 µM 3.15% | [3]; [7] -1% | [3]; [8] -1% | [3]; at 50.0 µM 2.95% | [4]; [7] 4% | [4]; [8] -4% | [4]; at 50.0 µM 43% | [5]; [7] -1% | [5]; [8] -1% | [5]; at 50.0 µM -3.2% | [6]; [7] -2% | [6]; [8] -5% | [6]; at 50.0 µM 31.4%
